PrPC surface inh: reduces human prion protein on the cell surface | inhibition, % at 13.8 µM | cell surface PrPC, TR-FRET read-out | P04156 | AID 720596 | actives 0.43% (n = 370,000); in the data active = inhibition above about 24%
BJeLR viability: kills HRASV12-expressing BJeLR cells; BJeLR (HRASV12) viability, CellTiter-Glo ATP luminescence, 48 h; inhibition, % (no concentration beside the values); actives 0.17% (n = 300,000); AID 1554; in the data active = inhibition above about 50%; inconclusive = no clear call, values can overlap the other calls
SSB-PriA inh: inhibitors of Klebsiella pneumoniae PriA binding to SSB C-terminal tail. AlphaScreen SSBct-PriA binding, biotinylated peptide. inhibition, % at 33 µM. actives 0.6% (n = 430,000); in the data active = inhibition mostly above about 37%, no sharp cut-off; inactive = mostly below about 20%
SARS 3CLpro inh: SARS-CoV 3CLpro protease inhibition; AID 1706; inhibition, % at 6 µM; recombinant SARS-CoV 3CLpro, quenched FRET peptide cleavage; actives 0.14% (n = 290,000); in the data active = inhibition above about 12%
PrP UTR inh: suppresses PrP 5' UTR mRNA reporter expression | cell-based PrP 5' UTR mRNA reporter, plate reader | inhibition, % (no concentration beside the values) | actives 0.35% (n = 340,000); in the data active = inhibition above about 52%
PrP 5UTR single: prion 5' UTR mRNA inhibition, cherry-pick retest; cell-based prion protein 5' UTR reporter, plate reader; actives 48% (n = 1,100); shares compounds with PrP UTR inh; inhibition, % at 2.5 µM; AID 504592; in the data active = inhibition above about 54%; inconclusive = no clear call, values can overlap the other calls
Large screens that a line does not name were inactive (follow-up assays come after a bar, where shown). Rows were chosen to be rich in hits. Some 1.2% of all compounds tested hit in one or more screens of this group.

Cc1nnc(C2CCN(C(=O)c3cc(=O)c4ccccc4o3)CC2)s1	none (no result: PrPC surface inh, BJeLR viability, SARS 3CLpro inh, PrP UTR inh)
COC1(CNC(=O)C(=O)NCc2cccs2)Cc2ccccc2C1	none (no result: PrPC surface inh, BJeLR viability, SARS 3CLpro inh, PrP UTR inh)
CCOc1ccc(OCc2cccc(C(=O)N3CCOCC3)c2)cc1	PrP UTR inh 60.9 | PrP 5UTR single 70.0
Cc1cc(C(=O)CN2C(=O)c3ccccc3S2(=O)=O)c(C)n1C(C)C	PrP UTR inh 60.3 (no result: BJeLR viability, SARS 3CLpro inh) | PrP 5UTR single 64.2
COC(=O)c1cc(Nc2cc(Cl)c(OC)cc2OC)c2cccc(C)c2n1	none (no result: PrPC surface inh, BJeLR viability, SARS 3CLpro inh, PrP UTR inh)
CCCCn1c(C)nc2c(=O)n(C)c(=O)[nH]c21	none
CCOc1ccccc1C1CC(=O)Nc2cc3c(cc21)OCCO3 (stereo not given)	PrP UTR inh 56.0 | PrP 5UTR single 84.0
O=C(O)CSCC(=O)Nc1ccc(C2CCCCC2)cc1	PrP UTR inh 52.7 | PrP 5UTR single 54.4
CCOC(=O)c1cc(CC)sc1N=CC1=C(O)CCCC1=O	none (no result: PrPC surface inh, BJeLR viability, SARS 3CLpro inh, PrP UTR inh)
CCCCN=C[C@]12CCC(O)CC1(O)CCC1[C@@H]2CC[C@]2(C)[C@H](C3C=CC(=O)O3)CCC12O (stereo not given in full)	BJeLR viability 67.7, SSB-PriA inh 65.8, PrP UTR inh 82.5 | PrP 5UTR single 77.5
COC(=O)C1=CO[C@@H](O[C@@H]2O[C@H](CO)[C@@H](O)[C@H](O)[C@H]2O)C2C1C=C[C@@]2(O)CO (stereo not given in full)	PrP UTR inh 75.9 (no result: BJeLR viability, SARS 3CLpro inh) | PrP 5UTR single inactive
O=C(Nc1ccc2c(c1)N(S(=O)(=O)c1ccccc1)CCC2)c1ccccc1Br	none (no result: PrPC surface inh, BJeLR viability, SARS 3CLpro inh, PrP UTR inh)
Cc1ccc(C)c(S(=O)(=O)N2CCN(S(=O)(=O)c3cc(C)ccc3C)CC2)c1	none (no result: PrPC surface inh, BJeLR viability, SARS 3CLpro inh, PrP UTR inh)
CC12CCC3C(CCC4(O)CC(O)CCC34C=NO)C1(O)CCC2C1=COC(=O)C1 (stereo not given)	PrP UTR inh 88.7 (no result: BJeLR viability, SARS 3CLpro inh) | PrP 5UTR single 85.3
O=C1CC(C(=O)Nc2cc(Cl)ccc2Cl)n2ncnc2N1 (stereo not given)	PrP UTR inh 78.2 | PrP 5UTR single inactive
CC(=O)Nc1cc(C)ns1	PrP UTR inh 68.8 (no result: BJeLR viability, SARS 3CLpro inh) | PrP 5UTR single inconclusive
Cc1ccc(NC(=O)c2cc3ccccc3oc2=N)cc1	PrP UTR inh 67.5 | PrP 5UTR single inactive
Cc1nn(-c2ccccc2)c2sc(C(=O)NCc3ccc(F)cc3)cc12	none (no result: BJeLR viability, SSB-PriA inh, SARS 3CLpro inh, PrP UTR inh)
CCCOc1ccc(-c2csc(NC(=O)Cc3ccc4c(c3)OCO4)n2)cc1	none (no result: PrPC surface inh, BJeLR viability, SARS 3CLpro inh, PrP UTR inh)
Oc1ccc(Cc2ncc(C(F)(F)F)cc2Cl)cc1	none
NC(Cc1ccc(O)cc1)c1cn([C@@H](CCC(=O)O)C(=O)N2CCNCC2)nn1 (stereo not given in full)	PrP UTR inh 64.0 | PrP 5UTR single inactive
CCOC(=O)c1c(SCCN2CCCC2)n(-c2ccccc2)c(=S)n(-c2ccccc2)c1=O	PrP UTR inh 65.1 (no result: BJeLR viability, SARS 3CLpro inh) | PrP 5UTR single inactive
COc1cc2cc(c1Cl)N(C)C(=O)CC(OC(=O)C(C)N(C)C(C)=O)C1(C)OC1C(C)C1CC(O)(NC(=O)O1)C(OC)C=CC=C(C)C2 (stereo not given)	PrP UTR inh 52.7 (no result: BJeLR viability, SARS 3CLpro inh) | PrP 5UTR single 92.3
C=CCn1c(C)cc(C(=O)CN2C(=O)c3ccccc3S2(=O)=O)c1C	PrP UTR inh 92.4 (no result: PrPC surface inh, BJeLR viability, SARS 3CLpro inh) | PrP 5UTR single 91.7
CCn1c(C)cc(C(=O)CN2C(=O)c3ccccc3S2(=O)=O)c1C	PrP UTR inh 67.4 (no result: BJeLR viability, SARS 3CLpro inh) | PrP 5UTR single 68.7
COc1ccc(CNC(=O)CC(C)=NNC(=O)c2cnccn2)cc1	none (no result: PrPC surface inh, BJeLR viability, SARS 3CLpro inh, PrP UTR inh)
CC1(C)CC[C@]2(C(=O)n3ccnc3)CC[C@]3(C)[C@H](C(=O)C=C4[C@@]5(C)C=C(C#N)C(=O)C(C)(C)[C@@H]5CC[C@]43C)[C@@H]2C1	PrP UTR inh 94.5 (no result: BJeLR viability, SARS 3CLpro inh) | PrP 5UTR single 97.0
COc1ccc(NC(=O)Nc2ccc3c(c2)C(=O)N([C@H](C)CO)C[C@H](C)[C@@H](CN(C)C(=O)Nc2ccc(C(F)(F)F)cc2)O3)cc1	none (no result: BJeLR viability, SARS 3CLpro inh)
OCCCNc1cc(-c2ccnc(Nc3cccc(Cl)c3)n2)ccn1	PrPC surface inh 42.3, PrP UTR inh 82.2 (no result: SARS 3CLpro inh) | PrP 5UTR single 84.3
O=C(CCNC(=O)Cn1cnc2ccccc2c1=O)NCC1COc2ccccc2O1 (stereo not given)	none
O=C(CCc1nc2sc3c(c2c(=O)[nH]1)CCCCC3)NCc1cccs1	none (no result: PrPC surface inh, BJeLR viability, SARS 3CLpro inh, PrP UTR inh)
Cc1cc(NC(=O)C2CN(S(C)(=O)=O)C2)sn1	none (no result: PrPC surface inh, BJeLR viability, SARS 3CLpro inh, PrP UTR inh)
CCCSc1ccc2nc(-c3ccccc3)cn2c1	PrP UTR inh 60.4 | PrP 5UTR single 75.4
O=C(c1cc2ccccc2o1)N1CCCCC(c2ccc(F)cc2)C1 (stereo not given)	none (no result: PrPC surface inh, BJeLR viability, SARS 3CLpro inh, PrP UTR inh)
COc1ccc(NC(=O)N(C)C[C@H]2Oc3ccc(NC(=O)Nc4ccc(C(F)(F)F)cc4)cc3C(=O)N([C@H](C)CO)C[C@@H]2C)cc1	PrP UTR inh 65.4 (no result: BJeLR viability, SARS 3CLpro inh) | PrP 5UTR single inactive
COc1ccc(-n2c(Cc3cc(=O)[nH]c(=O)[nH]3)nnc2SCC(=O)Nc2ccccc2)cc1	PrP UTR inh 56.9 | PrP 5UTR single inactive
CC(=O)n1cc(-c2ccncc2)c2ccccc21	PrP UTR inh 54.8 | PrP 5UTR single inactive
COc1ccc(S(=O)(=O)n2nc(-c3ccc(Cl)cc3)cc2N)cc1OC	PrP UTR inh 55.8 | PrP 5UTR single inactive
Cc1ccc(C)c(-c2nnc(NC(=O)C3CC(=O)N(c4ccc(F)cc4)C3)o2)c1 (stereo not given)	none (no result: PrPC surface inh, BJeLR viability, SARS 3CLpro inh, PrP UTR inh)
CCCCOCC(O)CCc1n[nH]c(=S)n1-c1ccccc1 (stereo not given)	PrP UTR inh 79.7 | PrP 5UTR single inactive
N#CC1=C(N)OC2=C(CCc3ccccc32)C1c1ccccc1 (stereo not given)	PrP UTR inh 57.7 | PrP 5UTR single 89.8
CC(=O)N1N=C(c2ccco2)CC1c1ccco1 (stereo not given)	none
O=C(NCc1ccco1)c1ccc2c(c1)N(Cc1ccccc1)C(=O)CS2=O (stereo not given)	PrP UTR inh 60.8 | PrP 5UTR single inactive
Cn1ncnc2c(=O)n(C)c(=O)nc1-2	PrP UTR inh 95.9 (no result: PrPC surface inh, SARS 3CLpro inh) | PrP 5UTR single 97.6
CCCCn1c(-c2ccccc2)nc2c(=O)n(C)c(=O)[nH]c21	PrP UTR inh 77.8 | PrP 5UTR single inactive
O=c1cccnn1CCNS(=O)(=O)/C=C\c1ccccc1	none (no result: PrPC surface inh, BJeLR viability, SARS 3CLpro inh, PrP UTR inh)
CCCOc1ccccc1C1CC(=O)Nc2cc3c(cc21)OCCO3 (stereo not given)	PrP UTR inh 70.1 (no result: PrPC surface inh) | PrP 5UTR single 79.8
CCCCOc1ccc(C(=O)NN=Cc2cn[nH]c2-c2ccc(OC)c(OC)c2)cc1	none (no result: PrPC surface inh, BJeLR viability, SARS 3CLpro inh, PrP UTR inh)
CCC(O)(CC)C(=O)NN(C(=O)CCl)c1ccccc1	none
CC(C)Oc1ccc(C(=O)N2CCN=C2SCc2cccc(F)c2)cc1	none (no result: PrPC surface inh, BJeLR viability, SARS 3CLpro inh, PrP UTR inh)
CC(=NNC(=O)c1ccc(NS(=O)(=O)c2cccs2)cc1)c1ccccc1	none (no result: PrPC surface inh, BJeLR viability, SARS 3CLpro inh, PrP UTR inh)
O=C(NC(=S)Nn1cnnc1)c1ccccc1Cl	PrP UTR inh 78.3 | PrP 5UTR single inactive
COc1ccccc1C(=O)Nc1nc(-c2ccc([N+](=O)[O-])cc2)cs1	none (no result: PrPC surface inh, BJeLR viability, SARS 3CLpro inh, PrP UTR inh)
